# Test results as given in the supplement of paper PMC10338343.
# ± gives the standard deviation. The full ranking holds about 8,200 sequences; the median of “pre-steady-state target cleavage rate” is about 0.024, and the highest 2% start at about 1.3. The sample holds the highest values, similar sequences and a random draw of the others, so the mix is not that of the screen.
# Test system: MIWI (PIWIL1) piRISC loaded with L1MC piRNA (30 nt)
# Experiment: pre-steady-state target cleavage rate (min^-1); MIWI and MILI are mouse PIWI proteins and EfPiwi is from a freshwater sponge; tags in brackets are library labels; higher = faster piRNA-guided slicing of the target
# Conditions: guide: L1MC piRNA 5'p-UAACUAAAUACUAUGCAAGCUGUAGGUCCU
# Method: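 Cleave-'n-Seq: a library of target RNAs (target site embedded in constant flanks, ACAGCATTCCGCGTTAGTGATATCCG... 5' flank; DNA-blocked outside the site) at 0.1 nM was incubated with 1 nM active mouse MILI or MIWI piRISC (synthetic 5'-monophosphorylated piRNA guide) with or without 500 nM mouse GTSF1 at 33 °C for 1 min to 16 h. Uncleaved targets were sequenced and normalised to non-target controls, and the pooled three trials were fitted to a burst-and-steady-state model to give the pre-steady-state cleavage rate (min^-1; k3 is constrained to at most 1e-4). Sequence is the target site only; target names encode pairing extent (gX:gY) and contiguous / 1-mismatch / 2-mismatch / bulge geometry. Fits with R² ≤ 0 are excluded.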
# [1] = auxiliary factor: 500 nM mouse GTSF1
# [2] = auxiliary factor: none (no GTSF1)
Sequence,pre-steady-state target cleavage rate [1],pre-steady-state target cleavage rate [2]
UCCUGGAACAUGCUUGCAUAGUAUUUAGUUA,0.696 ± 0.028,0.0566 ± 0.011
UCCUGGAUCCGCUUGCAUAGUAUUUAGUUA,0.927 ± 0.053,0.031 ± 0.0075
UGGUCCUACAGCUUGCAUAGUAUUUUGUUA,0.679 ± 0.03,0.0592 ± 0.011
UGGACCUUCAGCUUGCAUAGUAUAUAGUUA,1 ± 0.053,0.0376 ± 0.0085
AGGACCUACAGCAUUGCAUAGUAUUUAGUUA,1.28 ± 0.12,0.0689 ± 0.014
UCCUGGAUCAGGUAGCAUAGUAUUUAGUUA,0.0152 ± 0.0033,0.00289 ± 0.0022
AGGACCUACGGCUUGCAUAGUAUUUAGUUA,1.27 ± 0.077,0.0872 ± 0.017
UCCUGCAACAGCUUGCAUAGUAUAUAGUUA,0.844 ± 0.063,0.0237 ± 0.0057
UCCACCGACAGCUUGCAUAGUAUUUAGUUA,1.04 ± 0.043,0.0616 ± 0.011
GGGACCUACAGCUUGCAUAGUAUUUAGUUA,1.32 ± 0.097,0.113 ± 0.025
UCGACCUUCAGCUUGCAAAGUAUUUAGUUA,1.33 ± 0.045,0.0401 ± 0.0087
UCGACCUACAGCUUGCAUAGAUUUUAGUAA,0.124 ± 0.023,
UCCACCUACAGCUUGUAUAGUAUUUAGUUA,1.18 ± 0.048,0.0524 ± 0.0091
UGGUACCUACAGCUUGCAUAGUAUUUAGUUA,0.945 ± 0.17,0.117 ± 0.034
UGGACCUGCAGCUUGCAUAGUAUUUAGUUA,1.57 ± 0.099,0.0683 ± 0.013
UCCUGGUACUGCUUGGAUAGUAUUUAGUUA,0.391 ± 0.078,0.0193 ± 0.0036
UCCACCUACAGCUUGCAUAGAAUUUAGAUA,0.247 ± 0.037,0.00935 ± 0.0029
UCGUCCUACUGCUUGCAUAGUAUUUAGUUA,1.14 ± 0.048,0.0572 ± 0.0094
UCCUCCUAUCAGCUUGCAUAGUAUUUAGUUA,1.49 ± 0.072,0.0492 ± 0.011
UCGACGUACACCUUGCAUAGUAUUUAGUUA,1.23 ± 0.026,0.0575 ± 0.0089
UCCUGGAUGUGCUUGACAUAGUAUUUAGUUA,0.0551 ± 0.0082,
UCCACCUCCAGCUUGCAUAGUAUUUAGUUA,0.89 ± 0.033,0.0442 ± 0.0078
UGGACCUACUGCUUGGAUAGUAUUUAGUUA,1.65 ± 0.072,0.0542 ± 0.0088
UCCUCCUACAGCUUGCAUACUAUUUACUUA,0.197 ± 0.023,0.018 ± 0.0033
UCCUCCUACAGCUUGCAUAAUAUUUAGUUA,0.52 ± 0.03,0.0234 ± 0.0044
AGGACCUACAGCUUGCAUAGUAUUUAGUUG [g2:g30:cont:t1G],0.455 ± 0.046,0.0773 ± 0.018

Sequence,pre-steady-state target cleavage rate [1],pre-steady-state target cleavage rate [2]
UGGACCUACAGCUUGCAAUAGUAUUUAGUUA,0.0655 ± 0.011,
UGGACCUACAGGUUGCAAAGUAUUUAGUUA,1.33 ± 0.082,0.02 ± 0.0043
ACCUCCUACAGCUUGCAUAGUAUUUAGUAA,0.85 ± 0.046,0.0351 ± 0.0072
AGGACCAACAGCUUGCUUAGUAUUUAGUUA,1.31 ± 0.066,0.0459 ± 0.0084
UCCUGGAUGAGCUUGCAUACUAUUUAGAUA,0.0538 ± 0.017,0.00863 ± 0.0041
UCCUGCAACAGCUUGCUUAGUAUUUAGUUA,1.4 ± 0.097,0.0478 ± 0.013
UGGACCAUGAGCUUGCAUAGUAUUUACAAA,0.159 ± 0.021,0.00423 ± 0.0026
AGCACCUACAGCUUGCAUACUAUUUAGUUA,0.471 ± 0.099,0.00711 ± 0.0024
AGGACCUAGUCCUUGCAUAGUAUUUACAAA,0.256 ± 0.046,0.00328 ± 0.0019
UCCUGGAACAGCUUGCUAUGUAUUUAGUUA,0.0729 ± 0.011,0.00814 ± 0.0024
UCCUGCUACAGCUUGCAUAUUAUUUAGUUA,1.31 ± 0.066,0.0449 ± 0.0088
AGGACCUUCAGCUUGGAUAGUAUUUAGUUA,1.48 ± 0.052,0.0657 ± 0.012
UCGACCUACAGCUUGUAUAGUAUUUAGUUA,1.7 ± 0.074,0.0725 ± 0.015
UCCACCAACAGCAUGCAUAGUAUUUAGUUA,0.943 ± 0.032,0.0211 ± 0.0046
UGCACCUACAGCUUGCAUUGUAUUUAGUUA,0.808 ± 0.057,0.0286 ± 0.0068
UCCUGCUACAGCUAGCAUAGUAUUUUCAAA,0.0744 ± 0.023,
AGGACCAACAGCUUGCAUAGUAUUUAGAUA,0.509 ± 0.045,0.0557 ± 0.011
UCCUGGAACAGCUUGCAUAGUAUUCUAGUUA,0.285 ± 0.041,0.0119 ± 0.0031
UCCUGCUACUCGUUGCAUAGUAUUUACAAA,0.0303 ± 0.0091,
UGGACCUACAGCUUGCAUAGUUAAUAGUAA,0.0448 ± 0.01,
UCCUGCUUGUGCUUGCAUAGUAUUUACAAA,0.0637 ± 0.014,0.00366 ± 0.0024
UCCUGGAUCAGCUUGGAUAGUAUUUAGUUA,0.775 ± 0.064,0.0476 ± 0.0092
UGGACCGUACAGCUUGCAUAGUAUUUAGUUA,1.24 ± 0.06,0.064 ± 0.0096
UCCUGCUACAGCUUGCAUAGUAUUUAGUUG [g2:g25:cont:t1G],0.229 ± 0.019,0.0367 ± 0.0072
UGGUCCUACAGCAUGCAUAGUAUUUAGUUA,1.19 ± 0.061,0.0657 ± 0.014
UCGACCUACACGUUGCAUAGUAUUUUCAAA,0.224 ± 0.036,

Sequence,pre-steady-state target cleavage rate [1],pre-steady-state target cleavage rate [2]
UGGAGCUACAGCUUGCAUAGUAUUUAGUAA,0.953 ± 0.06,0.0465 ± 0.0085
UGGACCUACAGCUUGCAUAUAUUUAGUUA,0.429 ± 0.067,0.00298 ± 0.0022
AGGACCUACAGCUUGGAUAGUAUUUAGUUA,1.67 ± 0.052,0.0813 ± 0.013
UCCACCUACAGCUUGCAUAGUAUUUUCUAA,0.361 ± 0.048,
UGGACCUACUGCUUGCAUUGUAUUUAGUUA,0.868 ± 0.041,0.0358 ± 0.009
UCGACCUACAGCUAGGAUAGUAUUUAGUUA,1.29 ± 0.064,0.00874 ± 0.0021
UCCUGGAUGUCGAACGUAAGUAUUUAUUA,< 0.0001,< 0.0001
UCCUGCUUGAGCUUGCAUAGUAUUUAGUAA,0.491 ± 0.051,0.0206 ± 0.004
UCCUGCUACAGCUUGCAUGUAUUUAGUUA,0.413 ± 0.054,0.00516 ± 0.0026
AGGUGGUACAGCUUGCAUAGUAUUUAGUUA,1.36 ± 0.057,0.0811 ± 0.015
AGGUCCUACAGCUUGCAUAGUAUUAAGUUA,0.381 ± 0.034,0.054 ± 0.013
AGGACCCUACAGCUUGCAUAGUAUUUAGUUA,1.24 ± 0.083,0.0716 ± 0.012
UCGACCUACUGCUUGCUUAGUAUUUAGUUA,1.52 ± 0.061,0.031 ± 0.0067
UCCUGCUACACGAUGCAUAGUAUUUAGUAA,0.396 ± 0.032,
UCCUGGUACAGCUUGCUUAGUAUUUAGUUA,0.79 ± 0.037,0.0523 ± 0.011
UCCACCUACAGCUUGCGUAGUAUUUAGUUA,1.26 ± 0.049,0.0423 ± 0.0094
AGGACCUACAGCUAGCAUAGUAUUUAGUUA,1.16 ± 0.061,0.0412 ± 0.0085
UCCUGCUACAGCUUGCAUAGUCAUUUAGUUA,0.0744 ± 0.02,0.00362 ± 0.0031
UGGACCUACAGGUUGGAUAGUAUUUAGUUA,1.33 ± 0.091,0.0484 ± 0.0079
UCGACGUACAGCUUGCUUAGUAUUUAGUUA,1.63 ± 0.09,0.0366 ± 0.0073
UCCUGCUACAGCUUGCCUAGUAUUUAGUUA,0.886 ± 0.057,0.0207 ± 0.0037
UGGACCUACAGCUUGCAUAGUAUAUAGUAA,0.356 ± 0.038,0.012 ± 0.0037
UCGACGUACAGCUUGCAUAGUAUUUAGUUA,1.56 ± 0.046,0.0711 ± 0.011
UCCUCCUACAGCUUGAUAGUAUUUAGUUA,0.824 ± 0.05,0.00583 ± 0.0021
UGCAGCUACAGCUUGCAUAGUAUUUAGUUA,1.21 ± 0.081,0.0733 ± 0.013
